This is a sample that favours compounds with a hit; in the whole collection about 18% have one here.
DT40 TDP1 CPT: growth inhibition of DT40 Tdp1-/-;hTDP1 cells with camptothecin (screen for TDP1 inhibitors). chicken DT40 Tdp1-/-;hTDP1 cells + 20 nM CPT, ATP luminescence, 48 h. AID 686979. hit rate 12% among 420,000. Potency, µM (titrated, usually from 46.2 µM), for inactives: top-dose activity change, negative = growth inhibition, usual class: inhibitors; note: potency is the fitted concentration of half-maximal effect; nearly all actives have a fitted effect of over 55% in size
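Cell growth measured by CellTiter-Glo luminescence after a minimum 48 h, 37 C compound exposure with 20 nM CPT in Tdp1-knockout DT40 cells stably expressing hTDP1, seeded 400/well; qHTS titration format.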
Gal4-VP16 FLuc: inhibits Gal4-VP16 luciferase reporter, ROR gamma counter-screen; Drosophila S2 Gal4-VP16 UAS-luciferase, luminescence, 20 h; Potency, µM (doses to about 53.6 µM), for the others: at the highest dose activity, negative = inhibition, hits mostly inhibitors; hit rate 3.5% among 310,000;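 note: Gal4-VP16 expression switched on by copper sulfate through the metallothionein promoter; potency is the fitted concentration of half-maximal effect; nearly all actives have a fitted effect of over 50% in size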
IL1B secr inh: inflammasome signaling inhibition, IL-1 beta readout; THP-1 LPS/ATP IL-1B secretion, AlphaLISA, 16 h; stronger effect = lower value; activity change, % at 57.5 µM; hit rate 4.7% among 360,000; AID 743279; in the data active = activity change below about -50%; inconclusive = mostly about -30% to -49%
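THP-1 cells pretreated 1 hr with compounds (up to 57.5 uM final), then stimulated with LPS (250 ng/mL final) plus ATP (1.25 mM final); secreted IL-1B measured by AlphaLISA after 16 hr, decreased signal indicating inhibition.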
LDHA block: blocks human lactate dehydrogenase A | P00338 | AID 1347041 | purified LDHA, NADH/diaphorase-resazurin fluorescence; stronger effect = lower value | hit rate 0.15% among 480,000 | activity change, % (values are at about 110 or 230 µM); in the data active = activity change below about -30%; inconclusive = mostly about -25% to -30%;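 note: plate controls were DMSO wells for no effect and wells without enzyme for full effect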
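Enzyme activity of human lactate dehydrogenase 5 (2 nM; 0.06 mM NADH, 0.2 mM pyruvate, 5 min, RT) is measured via a resazurin/diaphorase fluorescence readout of residual NADH.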
DT40 TDP1 no CPT: qHTS for Inhibitors of human tyrosyl-DNA phosphodiesterase 1 (TDP1): qHTS in cells in absence of CPT; DT40 Tdp1-/- hTDP1 cells, no CPT, ATP luminescence, 48 h; Potency, µM (series often up to 46.2 µM), for the others: at the highest dose activity change, negative = growth inhibition, hits mostly inhibitors; hit rate 15% among 420,000; AID 686978, 2013; note: potency is the fitted concentration of half-maximal effect; nearly all actives have a fitted effect of over 55% in size
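Growth of hTDP1-complemented DT40 Tdp1-knockout cells is measured by ATP luminescence after at least 48 hr compound exposure at 37 °C, with DMSO substituting for the 20 nM CPT used in the parallel screen.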
RORg inh: blocks mouse ROR gamma transcriptional activity; P51450; Drosophila S2 Gal4-RORgamma UAS-luciferase reporter, 20 h; Potency, µM (top dose mostly 53.6 µM), without a hit: top-dose activity change, negative = inhibition, actives largely listed as inhibitors; hit rate 5.4% among 310,000; AID 2551; note: potency is the fitted concentration of half-maximal effect; nearly all actives have a fitted effect of over 60% in size
Target sequence (P51450 whole entry, looked up, the tested form may be a part): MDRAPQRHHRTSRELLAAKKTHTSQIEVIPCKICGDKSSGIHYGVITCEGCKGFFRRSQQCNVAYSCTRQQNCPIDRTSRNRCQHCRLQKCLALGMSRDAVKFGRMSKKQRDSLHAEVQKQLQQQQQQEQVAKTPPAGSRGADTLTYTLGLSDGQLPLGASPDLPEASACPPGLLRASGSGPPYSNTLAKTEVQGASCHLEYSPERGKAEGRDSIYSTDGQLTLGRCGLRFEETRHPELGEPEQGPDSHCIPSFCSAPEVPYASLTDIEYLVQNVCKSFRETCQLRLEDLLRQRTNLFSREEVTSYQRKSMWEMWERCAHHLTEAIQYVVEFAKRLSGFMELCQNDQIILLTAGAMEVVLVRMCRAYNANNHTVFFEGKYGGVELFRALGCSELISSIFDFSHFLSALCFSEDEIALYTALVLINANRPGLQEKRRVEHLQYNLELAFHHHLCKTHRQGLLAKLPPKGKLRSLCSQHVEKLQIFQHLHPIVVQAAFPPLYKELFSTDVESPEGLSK
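Stable Schneider cell line, Gal4 DNA-binding domain fused to ROR gamma, UAS-luciferase. Cmpd 1 hr RT → CuSO4 700 uM final → 20 hr RT → luciferase reagent 10 min → luminescence.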
An asterisk follows results filed as active; u = inconclusive; x = no result given; [ ] = dose if it differs, or a comment. Unless noted, calls come from the whole dose curve; as a rule, active = well fitted curve in the direction sought with a large enough effect; inconclusive = small, poorly fitted or top-dose-only effect, or another doubt; inactive = no such curve, though single readings can be large; an effect the other way counts as inactive or inconclusive. Unless noted, % is set by controls: 0 for no effect and ±100 for the full control effect.

SMILES | DT40 TDP1 CPT | Gal4-VP16 FLuc | IL1B secr inh | LDHA block | DT40 TDP1 no CPT | RORg inh
Cc1nnc(SC(C)C(=O)Nc2ncc(Cl)cc2Cl)n1Cc1ccccc1 (stereo not drawn) | -4% | 28µM* | -3 | -1 | -6% | u
C[C@]12c3[nH]c4ccccc4c3CCN1C(=O)C(CC(=O)NCc1cccc(C(F)(F)F)c1)C[C@@H]2C(=O)N1CCCCC1 (stereo partly drawn) | 21µM* | x | -66* | 0 | 15µM* | x
O=C(O)c1ccc([N+](=O)[O-])c2c1C(=O)c1ccccc1C2=O | -5% | x | 6 | 23 | -22% | x
CCOC(=O)c1nc2cc(C)c(C)cc2nc1NCc1ccco1 | x | x | x | 1 | x | x
COc1ccccc1NC(=O)C1=C(C)Nc2nc3ccccc3n2C1c1ccccc1Cl (stereo not drawn) | 15µM* | x | x | -11 | u | x
COc1ccc(-c2cnnn2-c2ccc(NC(=O)c3ccco3)cc2)cc1OC | -5% | -17% | -1 | -8 | -6% | -2%
Cc1cc(Sc2cc(C)c(O)c(C(C)(C)C)c2)cc(C(C)(C)C)c1O | x | x | x | -23 | x | x
OC(c1ccc2c(c1)OCO2)c1ncc(-c2ccc(Cl)cc2)[nH]1 (stereo not drawn) | u | x | -6 | -9 | u | x
Cc1ccc(CC/C=N/NC(N)=S)o1 | x | x | x | 8 | x | x
CN1CCN(CCCNC(=O)c2nc(-c3cccc4[nH]ccc34)no2)CC1 | x | x | x | -1 | x | x
O=C(CCl)N1N=C(c2ccco2)CC1c1cccs1 (stereo not drawn) | 2.1µM* | 16µM* | -105* | -3 | 1.8µM* | 10µM*
COc1cccc(OCCNC(=O)c2cc(OC)c(OC)c(OC)c2)c1 | u | 7% | 3 | -6 | 13µM* | 17%
CCN(CC)S(=O)(=O)c1ccc(N2CCCC2)c(NS(=O)(=O)c2ccccc2)c1 | 23µM* | -11% | 15 | -5 | u | 29%[10 µM]
COc1ccc(CNC(=O)CCc2c(C)c3cc4c(C)coc4cc3oc2=O)cc1 | u | x | x | -7 | 15µM* | x
C/C(CC(C)(C)c1ccccc1)=N\NC(N)=S | x | x | x | 22 | x | x
CCN1CCN(Cc2ccc(CNC(=O)C(C)NC(=O)c3ccco3)cc2)CC1 (stereo not drawn) | x | x | x | -6 | x | x
COc1ccc(NC(=O)c2c(NCc3ccc(C)o3)sc3c2CCC(C)C3)c(OC)c1 (stereo not drawn) | 21µM* | x | x | 2 | u | x
CCN1C(=O)CC(C(C)C)N(C2CCCC2)c2nc(Nc3ccc(C(=O)NC4CCN(C)CC4)cc3OC)ncc21 (stereo not drawn) | u | x | -74* | -1 | u | x
CN(C)CCn1c(C(=O)O)cc2ccccc21 | -4% | -7% | 11 | -3 | -3% | -14%
Cc1cccc(Nc2nc(N)nc(CN3CCN(c4ccc(F)cc4)CC3)n2)c1 | 18µM* | 13% | u | 8 | 16µM* | -31%
COc1cc(CN2CCC(C(=O)NC(c3ccc(F)cc3)c3ccc4ccccc4n3)CC2)cc(OC)c1 (stereo not drawn) | 3.7µM* | x | -15 | -4 | 2.9µM* | x
O=C1c2c(O)ccc([N+](=O)[O-])c2C(=O)c2c([N+](=O)[O-])ccc(O)c21 | x | 11µM* | x | x | x | 6.3µM*
O=C(c1ccco1)N1CCN(C(c2ccccc2Cl)c2nnnn2Cc2cccs2)CC1 (stereo not drawn) | u | 2% | -3 | -3 | 26µM* | u
CCCn1c(CCNc2nc(-c3cccc(Br)c3)cs2)nc2ccccc21 | -27% | x | 23 | -4 | u | x
O=C1/C(=C\c2cccc([N+](=O)[O-])c2O)SC(=S)N1Cc1ccccc1 | 18µM* | 16µM* | 36 | 4 | 9.2µM* | -63%
SMILES | DT40 TDP1 CPT | Gal4-VP16 FLuc | IL1B secr inh | LDHA block | DT40 TDP1 no CPT | RORg inh
CC(C)c1nnc2sc(-c3ccc4c(c3)OCO4)nn12 | x | x | x | -19 | x | x
COc1ccc(CN2CCC(C(=O)NC(c3ccc4c(c3)OCO4)c3ccccn3)CC2)cc1 (stereo not drawn) | 4% | x | -2 | -9 | -16% | x
O=C(COc1ccccc1F)N/N=C1\CCCc2ccccc21 | u | u | -4 | -1 | u | 4µM*
O=C(O)c1sc2cc(C(F)(F)F)cnc2c1-c1ccccc1 | -10% | 1% | 0 | 0 | -12% | -14%
COc1ccc(NC(=O)CCS(=O)(=O)c2ccccc2Cl)cc1S(=O)(=O)Nc1ccc(Cl)cc1 | u | 10% | -14 | -3 | 16µM* | 37%
COc1ccccc1NC(=S)NC(=O)C1CC1 | 1% | u | -10 | -4 | -20% | 13µM*
CCOC(=O)Nc1ccc2nc(N3CCCCCC3)sc2c1 | 3.7µM* | -18% | 46 | 4 | 2.6µM* | u
CCCCc1c(-c2ccccc2OC)ncn1CCc1ccc(OC)cc1 | 18µM* | x | -79* | 4 | 23µM* | x
Cc1ccc(-c2ccc(CN3C(C(C)C)C(=O)N(Cc4cn(CCC5OCCO5)nn4)CCS3(=O)=O)cc2)c(C)c1 (stereo not drawn) | 9.2µM* | x | u | 3 | 18µM* | x
Cc1cc2nc(CSc3nc4ccc(NC(=O)Cc5ccccc5)cc4s3)cc(=O)n2o1 | x | x | x | 4 | x | x
Clc1cccc(N2CCN(c3nc4ccccc4n4cnnc34)CC2)c1 | u | x | x | -7 | u | x
c1ccc2c(c1)nnn2Cc1nnc2sc(-c3ccc4c(c3)OCCO4)nn12 | u | 1% | 6 | -9 | 16µM* | 8%
COc1ccc(C(=O)/C=C/Nc2cccc(O)c2)cc1 | -11% | 2µM* | -11 | 0 | 15% | 10µM*
CCC[N+](CCC)(CC[O-])Cc1ccccc1 | x | x | x | 11 | x | x
COC(=O)CSc1nc(C)cc(C)c1C#N | -5% | 8% | -11 | 0 | -5% | -9%
Cc1ccc(O)c(C(=O)c2cnn(-c3ccccc3)c2)c1 | 7.3µM* | 6% | 7 | -3 | 12µM* | 33%
CCOc1ccc(S(=O)(=O)Nc2ccc3c(c2)n(C)c(=O)n3C)cc1 | u | 0.1µM* | 13 | -5 | 7.3µM* | u
O=C(c1ccc2c3n(nc2c1)-c1ccc(Cl)cc1CO3)N1CCCCC1 | u | 9% | -1 | 1 | u | -11%

Screening data deposited in PubChem BioAssay by National Center for Advancing Translational Sciences (NCATS).
